# Laboratory results taken from the supplement of paper PMC10849652.
# About 8,800 targets were measured; listed, in parts, are those with a hit and a random draw of the rest. About 0.5% of all pairs of compound and target were hits. Unmarked numbers belong to inactive results.
# How the values were obtained:
# Experiment in all cases: log2 fold change, soluble protein after heating vs DMSO (PISA); higher = thermal stabilisation; K562 lysate, 10 uM; active = over 0.2 and 3.5 SD of the protein, either way, in both replicates (recomputed)
# vemurafenib = compound: CCCS(=O)(=O)Nc1ccc(F)c(C(=O)c2c[nH]c3ncc(-c4ccc(Cl)cc4)cc23)c1F [vemurafenib]
# Summary of the method: (§1)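 K562 pellets were dounce-homogenised in PBS pH 7.4 containing 1 mM MgCl2, and the crude extract, at 1 mg/mL protein, was exposed to 10 μM compound for 30 min. Aliquots were heated for 3 min across 48°C-58°C, pooled, brought to 0.5% NP-40 at 4°C and spun at 21,000xg for 90 min, with the supernatant taken as soluble protein. TMTpro 16plex LC-MS/MS with equalised channel sums quantified that protein. Values are log-two fold changes in thermal stability relative to solvent controls, taken from duplicates.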
# [1] = compound: CCCS(=O)(=O)Nc1ccc(F)c(C(=O)c2c[nH]c3ncc(Cl)cc23)c1F
# Summary of the method: as §1
# barasertib = compound: CCN(CCCOc1ccc2c(Nc3cc(CC(=O)Nc4cccc(F)c4)[nH]n3)ncnc2c1)CCOP(=O)(O)O [barasertib]
# Summary of the method: as §1
# [2] = compound: CC[C@@H]1C(=O)N(C)c2cnc(Nc3ccc(C(=O)NC4CCN(C)CC4)cc3OC)nc2N1C1CCCC1
# Summary of the method: as §1
# volasertib = compound: CC[C@@H]1C(=O)N(C)c2cnc(Nc3ccc(C(=O)N[C@H]4CC[C@H](N5CCN(CC6CC6)CC5)CC4)cc3OC)nc2N1C(C)C [volasertib]
# Summary of the method: as §1
# [3] = compound: CCn1c(C(=O)N(C2CC2)C2CC2)cc2c3c(ncn3C)c(Nc3cc(C)n(C)n3)nc21
# Summary of the method: as §1
# [4] = compound: CCn1cc(-c2ccnc3[nH]c(-c4cccc(CN(C)C)c4)cc23)c(-c2ccc(NC(=O)N(C)C)cc2)n1
# Summary of the method: as §1
# [5] = compound: CN1CCC(CNc2ccc3ncc(-c4cccc(OC(F)(F)F)c4)n3n2)CC1
# Summary of the method: as §1
# saracatinib = compound: CN1CCN(CCOc2cc(OC3CCOCC3)c3c(Nc4c(Cl)ccc5c4OCO5)ncnc3c2)CC1 [saracatinib]
# Summary of the method: as §1
# sotrastaurin = compound: CN1CCN(c2nc(C3=C(c4c[nH]c5ccccc45)C(=O)NC3=O)c3ccccc3n2)CC1 [sotrastaurin]
# Summary of the method: as §1
# Sequence of UniProt P09429 (P09429 whole entry, looked up): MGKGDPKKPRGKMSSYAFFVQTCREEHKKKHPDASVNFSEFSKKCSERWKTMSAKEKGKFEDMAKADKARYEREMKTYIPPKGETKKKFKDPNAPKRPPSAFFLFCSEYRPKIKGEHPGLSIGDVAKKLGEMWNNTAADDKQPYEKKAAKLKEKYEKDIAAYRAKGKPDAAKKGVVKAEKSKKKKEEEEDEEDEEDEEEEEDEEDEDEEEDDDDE
# Sequence of UniProt Q8IYU2 (Q8IYU2 whole entry, looked up): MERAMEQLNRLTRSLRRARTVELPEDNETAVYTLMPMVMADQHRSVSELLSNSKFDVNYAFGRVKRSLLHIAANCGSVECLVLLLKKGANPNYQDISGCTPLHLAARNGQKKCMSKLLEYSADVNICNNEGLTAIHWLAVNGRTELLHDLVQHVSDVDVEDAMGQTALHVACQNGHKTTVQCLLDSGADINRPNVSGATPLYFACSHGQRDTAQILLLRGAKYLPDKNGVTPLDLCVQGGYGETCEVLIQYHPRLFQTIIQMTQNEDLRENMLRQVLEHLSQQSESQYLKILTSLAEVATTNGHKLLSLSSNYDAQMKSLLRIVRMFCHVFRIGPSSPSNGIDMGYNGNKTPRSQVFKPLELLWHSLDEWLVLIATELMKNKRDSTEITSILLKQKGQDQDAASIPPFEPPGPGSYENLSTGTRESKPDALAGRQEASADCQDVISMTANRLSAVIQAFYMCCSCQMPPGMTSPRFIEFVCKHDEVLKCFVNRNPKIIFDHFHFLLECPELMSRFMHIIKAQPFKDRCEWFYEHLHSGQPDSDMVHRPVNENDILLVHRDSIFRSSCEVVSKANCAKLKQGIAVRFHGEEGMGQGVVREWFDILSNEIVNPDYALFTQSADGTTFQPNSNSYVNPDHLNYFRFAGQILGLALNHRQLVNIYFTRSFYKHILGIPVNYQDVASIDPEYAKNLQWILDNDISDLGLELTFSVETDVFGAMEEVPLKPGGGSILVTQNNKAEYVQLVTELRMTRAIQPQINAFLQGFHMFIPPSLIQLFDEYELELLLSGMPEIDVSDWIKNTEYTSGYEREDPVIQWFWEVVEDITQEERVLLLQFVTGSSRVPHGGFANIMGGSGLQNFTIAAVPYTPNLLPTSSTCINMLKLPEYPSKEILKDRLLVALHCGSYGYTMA
# Sequence of UniProt P78347 (P78347 whole entry, looked up): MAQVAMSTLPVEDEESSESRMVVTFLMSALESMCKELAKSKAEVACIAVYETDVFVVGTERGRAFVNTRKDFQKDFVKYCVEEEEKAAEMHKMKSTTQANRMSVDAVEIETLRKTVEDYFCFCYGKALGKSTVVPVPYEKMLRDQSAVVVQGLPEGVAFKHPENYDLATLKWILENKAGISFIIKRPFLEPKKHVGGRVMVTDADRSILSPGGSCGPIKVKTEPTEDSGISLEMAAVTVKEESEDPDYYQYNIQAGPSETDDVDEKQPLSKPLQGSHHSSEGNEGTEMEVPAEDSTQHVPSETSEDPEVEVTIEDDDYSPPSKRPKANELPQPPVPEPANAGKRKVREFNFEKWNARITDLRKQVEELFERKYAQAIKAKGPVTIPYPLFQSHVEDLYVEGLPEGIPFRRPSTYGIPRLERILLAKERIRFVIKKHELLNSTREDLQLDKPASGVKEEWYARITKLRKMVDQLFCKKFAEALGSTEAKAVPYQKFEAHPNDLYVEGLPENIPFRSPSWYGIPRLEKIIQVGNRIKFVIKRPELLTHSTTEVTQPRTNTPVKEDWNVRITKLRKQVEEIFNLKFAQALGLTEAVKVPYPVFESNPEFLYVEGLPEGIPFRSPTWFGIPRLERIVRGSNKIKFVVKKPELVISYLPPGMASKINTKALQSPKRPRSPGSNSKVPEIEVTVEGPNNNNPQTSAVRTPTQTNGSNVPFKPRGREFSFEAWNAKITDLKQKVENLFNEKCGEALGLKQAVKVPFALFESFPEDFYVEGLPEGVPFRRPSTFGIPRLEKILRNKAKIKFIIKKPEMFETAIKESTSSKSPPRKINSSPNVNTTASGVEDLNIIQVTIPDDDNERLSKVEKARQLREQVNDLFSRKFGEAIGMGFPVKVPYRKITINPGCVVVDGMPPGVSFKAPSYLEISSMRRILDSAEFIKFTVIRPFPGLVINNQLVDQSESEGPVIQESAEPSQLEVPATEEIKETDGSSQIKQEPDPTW
# Sequence of UniProt P82970 (P82970 whole entry, looked up): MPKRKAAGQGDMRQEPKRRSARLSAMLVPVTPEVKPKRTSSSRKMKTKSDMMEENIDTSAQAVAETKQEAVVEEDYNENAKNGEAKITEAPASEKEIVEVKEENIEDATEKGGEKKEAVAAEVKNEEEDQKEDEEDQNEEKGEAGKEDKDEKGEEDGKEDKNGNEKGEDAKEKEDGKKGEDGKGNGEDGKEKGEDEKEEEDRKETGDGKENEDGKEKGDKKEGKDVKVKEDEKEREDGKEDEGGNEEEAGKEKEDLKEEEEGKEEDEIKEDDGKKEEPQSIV
# Sequence of UniProt Q9NWZ3 (Q9NWZ3 whole entry, looked up): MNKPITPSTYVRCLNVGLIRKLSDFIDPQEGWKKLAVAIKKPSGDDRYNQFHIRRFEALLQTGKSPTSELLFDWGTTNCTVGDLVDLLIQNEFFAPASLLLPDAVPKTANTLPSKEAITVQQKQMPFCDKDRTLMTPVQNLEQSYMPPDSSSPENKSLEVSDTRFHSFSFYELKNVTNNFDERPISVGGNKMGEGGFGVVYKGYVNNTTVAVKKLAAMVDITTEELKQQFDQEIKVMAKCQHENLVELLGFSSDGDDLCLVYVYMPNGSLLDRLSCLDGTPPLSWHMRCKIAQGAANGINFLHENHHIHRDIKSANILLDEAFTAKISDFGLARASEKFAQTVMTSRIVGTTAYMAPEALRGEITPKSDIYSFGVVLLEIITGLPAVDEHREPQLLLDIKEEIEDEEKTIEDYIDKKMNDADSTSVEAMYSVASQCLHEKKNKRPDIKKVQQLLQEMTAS
# Sequence of UniProt Q13418 (Q13418 whole entry, looked up): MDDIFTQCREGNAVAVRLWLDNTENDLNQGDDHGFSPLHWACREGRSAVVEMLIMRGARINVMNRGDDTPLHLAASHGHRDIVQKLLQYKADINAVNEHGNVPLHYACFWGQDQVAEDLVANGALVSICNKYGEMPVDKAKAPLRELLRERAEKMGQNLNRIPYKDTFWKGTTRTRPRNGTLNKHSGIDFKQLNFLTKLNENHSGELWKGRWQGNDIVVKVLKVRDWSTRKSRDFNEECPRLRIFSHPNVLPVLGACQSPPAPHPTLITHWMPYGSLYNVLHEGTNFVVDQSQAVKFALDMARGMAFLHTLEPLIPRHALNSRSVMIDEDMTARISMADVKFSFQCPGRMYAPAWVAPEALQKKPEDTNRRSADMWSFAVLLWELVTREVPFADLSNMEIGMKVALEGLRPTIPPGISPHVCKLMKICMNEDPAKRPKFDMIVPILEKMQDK
# Sequence of UniProt Q8NC54 (Q8NC54 whole entry, looked up): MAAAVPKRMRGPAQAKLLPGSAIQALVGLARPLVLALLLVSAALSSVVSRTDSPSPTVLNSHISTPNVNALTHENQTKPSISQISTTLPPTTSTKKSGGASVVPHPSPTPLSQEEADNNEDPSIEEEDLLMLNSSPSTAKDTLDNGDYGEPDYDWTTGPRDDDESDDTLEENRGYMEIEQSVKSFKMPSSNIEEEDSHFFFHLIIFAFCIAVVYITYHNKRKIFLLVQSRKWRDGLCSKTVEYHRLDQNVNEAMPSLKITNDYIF
# Sequence of UniProt Q969S8 (Q969S8 whole entry, looked up): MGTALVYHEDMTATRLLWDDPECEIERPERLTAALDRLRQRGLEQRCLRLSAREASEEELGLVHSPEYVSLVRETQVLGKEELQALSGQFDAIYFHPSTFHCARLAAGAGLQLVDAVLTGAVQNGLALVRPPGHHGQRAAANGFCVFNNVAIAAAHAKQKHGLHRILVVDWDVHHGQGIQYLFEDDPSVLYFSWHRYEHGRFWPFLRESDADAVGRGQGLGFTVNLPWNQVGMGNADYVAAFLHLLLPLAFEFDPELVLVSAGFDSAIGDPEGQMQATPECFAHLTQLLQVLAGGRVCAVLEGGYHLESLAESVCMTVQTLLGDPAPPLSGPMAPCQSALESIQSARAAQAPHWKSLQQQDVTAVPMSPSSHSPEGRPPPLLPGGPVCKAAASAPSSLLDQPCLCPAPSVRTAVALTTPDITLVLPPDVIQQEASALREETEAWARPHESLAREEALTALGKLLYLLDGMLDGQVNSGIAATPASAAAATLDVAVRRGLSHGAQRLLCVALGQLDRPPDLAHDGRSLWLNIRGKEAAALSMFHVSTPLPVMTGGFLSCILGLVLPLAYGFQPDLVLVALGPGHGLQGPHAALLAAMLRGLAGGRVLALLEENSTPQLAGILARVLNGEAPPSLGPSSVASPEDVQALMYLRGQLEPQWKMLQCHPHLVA
# Sequence of UniProt P11142 (P11142 whole entry, looked up): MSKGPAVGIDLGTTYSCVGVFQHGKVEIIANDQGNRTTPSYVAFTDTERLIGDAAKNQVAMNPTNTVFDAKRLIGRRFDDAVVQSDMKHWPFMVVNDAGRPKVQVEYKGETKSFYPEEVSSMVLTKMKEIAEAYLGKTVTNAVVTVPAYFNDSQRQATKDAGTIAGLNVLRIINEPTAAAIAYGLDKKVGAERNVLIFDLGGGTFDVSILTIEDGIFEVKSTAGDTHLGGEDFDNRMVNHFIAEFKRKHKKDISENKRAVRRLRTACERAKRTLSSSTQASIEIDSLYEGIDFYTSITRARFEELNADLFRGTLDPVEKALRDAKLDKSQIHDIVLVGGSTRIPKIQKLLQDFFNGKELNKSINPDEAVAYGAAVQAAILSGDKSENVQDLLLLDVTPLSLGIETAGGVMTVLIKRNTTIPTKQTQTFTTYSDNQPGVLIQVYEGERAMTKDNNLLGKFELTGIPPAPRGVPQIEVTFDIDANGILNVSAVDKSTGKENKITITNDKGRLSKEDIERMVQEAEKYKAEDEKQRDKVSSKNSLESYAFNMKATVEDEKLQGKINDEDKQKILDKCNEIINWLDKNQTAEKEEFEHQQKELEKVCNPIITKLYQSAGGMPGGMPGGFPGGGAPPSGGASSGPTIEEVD
Target,log2 fold change (vemurafenib),log2 fold change [1],log2 fold change (barasertib),log2 fold change [2],log2 fold change (volasertib),log2 fold change [3],log2 fold change [4],log2 fold change [5],log2 fold change (saracatinib),log2 fold change (sotrastaurin)
IMPDH2 (UniProt P12268),0.015,0.009,-0.056,-0.015,0.012,0.039,0.11,0.01,-0.001,-0.005
HNRNPH2 (UniProt P55795),-0.004,0.025,-0.003,0.05,-0.056,0.008,-0.01,-0.056,-0.025,-0.074
HACE1 (UniProt Q8IYU2),0.066,0.07,0.081,0.069,-0.058,0.039,-0.657 (active),0.252,0.025,-0.154
KDM6A (UniProt O15550),-0.045,0.006,0.017,0.035,-0.036,-0.017,0.089,0.067,0.029,-0.01
ILK (UniProt Q13418),0.029,-0.024,0.059,-0.03,-0.072,0.016,-0.034,-0.019,0.011,-0.002
HEATR3 (UniProt Q7Z4Q2),0.025,0.026,0.026,-0.048,-0.028,0.032,-0.064,-0.089,-0.019,0.026
GOLPH3 (UniProt Q9H4A6),-0.007,0.015,0.036,-0.016,-0.041,0.018,-0.029,-0.103,0.021,-0.053
GOLGA6B (UniProt A6NDN3),0.015,-0.003,0.2,0.149,-0.006,0.078,-0.086,0.102,0.101,-0.004
HSPA8 (UniProt P11142),-0.024,0.003,-0.035,-0.031,-0.003,0.002,-0.005,0.014,-0.001,0.004
HAUS5 (UniProt O94927),0.004,0.048,-0.02,-0.038,-0.016,0.026,0.01,-0.087,-0.008,0.03
GTPBP2 (UniProt Q9BX10),0.005,0.005,0.034,-0.03,-0.104,0.043,0.124,-0.074,0.047,0.043
HDAC10 (UniProt Q969S8),0.142,-0.093,0.009,-0.052,-0.056,-0.117,-0.026,0.02,-0.052,-0.069
KCT2 (UniProt Q8NC54),0.046,0.023,0.127,0.054,-0.001,-0.038,-0.374 (active),0.153,0.089,0.038
GSTP1 (UniProt P09211),-0.007,-0.017,0.008,0.003,0.034,0.324 (active),-0.059,0.021,0,-0.002
HMGB1 (UniProt P09429),-0.01,-0.014,-0.013,0.102,0.035,-0.039,0.389 (active),-0.184,-0.011,-0.075
HDHD5 (UniProt Q9BXW7),-0.033,0.043,-0.137,-0.076,-0.02,0.01,0,0.011,-0.06,0.05
ISOC2 (UniProt Q96AB3),0.048,0.033,-0.12,0.096,0.013,-0.043,0.02,-0.08,-0.047,0.002

Target,log2 fold change (vemurafenib),log2 fold change [1],log2 fold change (barasertib),log2 fold change [2],log2 fold change (volasertib),log2 fold change [3],log2 fold change [4],log2 fold change [5],log2 fold change (saracatinib),log2 fold change (sotrastaurin)
KHK isoform 2 (UniProt P50053),-0.021,0,0.052,-0.053,0.017,0.076,0.404 (active),-0.072,0.067,0.013
GPR108 (UniProt Q9NPR9),0.001,-0.059,-0.03,0.01,0.03,0.031,0.057,0.01,0.092,0.019
HSPA14 (UniProt Q0VDF9),0.023,0.011,0.001,-0.026,-0.043,0.013,0.04,-0.021,0.002,0.039
HAUS2 (UniProt Q9NVX0),-0.076,-0.005,0.097,0.018,0.038,0.036,0.141,-0.089,0.048,-0.007
HMGN5 (UniProt P82970),-0.007,-0.011,-0.044,0.016,0.013,-0.044,0.3 (active),-0.164,-0.027,-0.029
IARS (UniProt P41252),0.004,0.011,0.026,-0.086,-0.079,0.048,0.044,-0.111,0.006,0.014
KIAA0930 isoform 2 (UniProt Q6ICG6),-0.118,-0.009,0.002,0.162,0.14,0.159,-0.078,0.028,0.098,0.075
GTF2I (UniProt P78347),-0.004,0.031,0.034,-0.055,-0.036,0.005,-0.054,-0.033,0.014,0.01
GSTCD (UniProt Q8NEC7),0.028,0.057,-0.039,-0.018,-0.05,0.011,-0.055,-0.015,0.034,0.037
GMIP (UniProt Q9P107),0.041,0.048,-0.024,-0.01,0,-0.005,-0.027,-0.004,0.007,0.034
IRAK4 (UniProt Q9NWZ3),-0.028,-0.005,0.107,-0.085,-0.022,0.063,0.001,0.19,0.045,-0.022
HSD17B10 (UniProt Q99714),0.017,-0.016,-0.021,-0.006,-0.015,-0.022,-0.081,0.024,-0.022,-0.014
ITPKA (UniProt P23677),-0.007,0.019,0.041,-0.105,-0.065,-0.03,0,0.054,0.013,-0.045
GPX4 (UniProt P36969),-0.003,0.025,-0.002,-0.068,-0.038,0.013,0.027,-0.079,0.02,0.012
GLB1 (UniProt P16278),-0.034,0.012,-0.029,0.02,-0.045,-0.017,-0.066,0.019,-0.032,0.043
HDAC2 (UniProt Q92769),-0.025,0.035,0.009,-0.012,-0.009,0.002,-0.052,0.055,0.02,-0.024
